# Test results published in PubChem BioAssay (NCATS).
# Records with an inconclusive call do not appear. A call without a number means that no potency is given here. Unmarked numbers belong to inactive results. The source made the active and inactive calls. Calls come from the whole dose curve; as a rule, active = well fitted cell-killing curve with a large enough effect; inconclusive = small, poorly fitted or top-dose-only effect, or effect the other way; inactive = flat fitted curve, though single readings scatter. Where a SMILES comes first, the peptide text is derived from it. [ ]: non-standard residue; d: D form. ξ: configuration not given here. ξPhe(βξ-Me) = CC(c1ccccc1)C(N)C(=O)O; GABA = NCCCC(=O)O
# Tested on: Es-2
# Experiment: Primary qHTS to identify gynecologic anti-cancer compounds using libraries of approved drugs and bioactive compounds (AID 1345084); note: nearly all actives have a fitted effect of over 55% in size
# Details: Gynecologic cancer cell panel viability, ATPlite luminescence, 48 h; series mostly up to 57.5 µM
# Outline: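 Cells, 1,000 per well, plated 16 h, then exposed 48 h at 37 C to compounds. Viability by ATPlite luminescence after 15 min at room temperature.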
SMILES,"activity change, negative = cytotoxicity",Potency
O=C(OCc1cccc(O)c1O[C@@H]1O[C@H](CO)[C@@H](O)[C@H](O)[C@H]1O)C1(O)C(=O)C2C=CC1C1C=CC(=O)C(O)(C(=O)OCc3cccc(O)c3O[C@@H]3O[C@H](CO)[C@@H](O)[C@H](O)[C@H]3O)C21 (stereo not given in full),2.61% [at 11.6 µM],
C/C=C(\C)C(=O)O[C@H]1[C@H](O)[C@]2(COC(C)=O)[C@H](O)C[C@]3(C)C(=CCC4[C@@]5(C)CC[C@H](O[C@@H]6O[C@H](C(=O)O)[C@@H](O[C@@H]7O[C@H](CO)[C@@H](O)[C@H](O)[C@H]7O)[C@H](O)[C@H]6O[C@@H]6O[C@H](CO)[C@@H](O)[C@H](O)[C@H]6O)[C@](C)(CO)C5CC[C@]43C)[C@@H]2CC1(C)C (stereo not given in full),5.46% [at 11.6 µM],
CC(=O)O[C@@H]1C[C@@]23C[C@@]24CC[C@H](OC2OC[C@@H](O)[C@H](O)[C@H]2O)C(C)(C)[C@@H]4CC[C@H]3[C@]2(C)CC3OC4(C[C@@H](C)C3[C@@]12C)OCC1(C)OC14 (stereo not given in full),,inactive
COc1ccc2c(c1O)OC[C@H]1c3ccc(O)cc3O[C@@H]21,,inactive
CC1=CC(=O)C2C(C)(C)CCCC2(C)C12CCC1(COC(=O)C1)O2 (stereo not given),,inactive
C[C@]1(O)CC[C@@H]2C(C(=O)O)=CO[C@@H](O[C@@H]3O[C@H](COC(=O)c4ccc(O)cc4)[C@@H](O)[C@H](O)[C@H]3O)[C@@H]21,,inactive
O=C(c1ccccn1)c1cnn2c(-c3ccncc3)ccnc12,,inactive
C=CC1(C)C=C2C(O)CC3C(C)(C(=O)O)CCCC3(C)C2CC1 (stereo not given),,inactive
COC(=O)C1=CO[C@@H](O[C@@H]2O[C@H](COC(=O)/C=C/c3cc(OC)c(O)c(OC)c3)[C@@H](O)[C@H](O)[C@H]2O)[C@@H]2C(CO)=CC[C@H]12,,inactive
CC12CCC3C(C)(C)C(O)CCC3(C)C1Cc1c(oc(C(=O)O)cc1=O)O2 (stereo not given),,inactive
C=C(C)C(C)C1OC23CC4(CO2)C(CCC2C5(C)CCC(OC6OCC(O)C(OC7OC(CO)C(O)C(OC8OCC(O)C(O)C8O)C7O)C6OC6OC(CO)C(O)C6O)C(C)(C)C5CCC24C)C3C(C)(O)C1OC(C)=O (stereo not given),0.0055% [at 11.6 µM],
CC(=O)Oc1cc2c(s1)CCN([C@H](C(=O)C1CC1)c1ccccc1F)C2,,inactive
Cc1ncc([N+](=O)[O-])n1CC(O)CN1CCOCC1 (stereo not given),,inactive
O=C(c1ccc(NS(=O)(=O)c2cccc3cccnc23)cc1)N1CCN(CC2CC2)CC1,,inactive
C/C(=C\CCC(C)(O)c1ccc(C)cc1)C(=O)O (stereo not given),,inactive
COc1cc(C2Oc3c(OC)cc(/C=C/C(=O)OC[C@H]4O[C@@H](OC(C)(C)C(=O)O)[C@H](O)[C@@H](O)[C@@H]4O)cc3C2CO)ccc1O (stereo not given in full),,inactive
CC(C)CC1NC(=O)C(C(C)c2ccccc2)NC(=O)C(C(C)C)NC(=O)C(C)NC(=O)CCCNC(=O)C(Cc2c[nH]c3ccccc23)NC(=O)C(C)NC1=O (stereo not drawn) (cyclo([GABA]AV[ξPhe(βξ-Me)]LAW); configuration not given here),,inactive
C=CC1C(O[C@@H]2O[C@H](CO)[C@@H](O)[C@H](O)[C@H]2O)OC=C(C(=O)OC)C1CC(=O)O (stereo not given in full),,inactive
CC1CCC2(NC1)OC1C(=O)C3C4CCC5CC(O[C@@H]6O[C@H](CO)[C@@H](O)[C@H](O)[C@H]6O[C@@H]6O[C@@H](C)[C@H](O)[C@@H](O)[C@H]6O)CCC5(C)C4CCC3(C)C1C2C (stereo not given in full),,inactive
C=C(C(=O)O)C1CCC(C)C2CCC(=O)OC2(C)C1 (stereo not given),,inactive
CC1(C)C(=O)N2c3ccccc3[C@]3(CC(n4cnc5ccccc5c4=O)C(=O)O3)[C@H]2N1O (stereo not given in full),,inactive
CC(C)c1nc(N(C)S(C)(=O)=O)nc(-c2ccc(F)cc2)c1/C=C/[C@@H](O)C[C@@H](O)CC(=O)O,,inactive
O=C(O)Cc1nn(Cc2nc3cc(C(F)(F)F)ccc3s2)c(=O)c2nccnc12,,inactive
O=C(O)CCc1cc2ccoc2cc1O[C@@H]1O[C@H](CO[C@@H]2OC[C@](O)(CO)[C@H]2O)[C@@H](O)[C@H](O)[C@H]1O,,inactive
COc1ccc(/C=C/C(=O)O[C@@H]2[C@@H](OC(C)=O)[C@@H](OC(C)=O)[C@H](O[C@H]3[C@@H]4C=CO[C@@H](O[C@@H]5O[C@H](CO)[C@@H](O)[C@H](O)[C@H]5O)[C@@H]4[C@@]4(CO)O[C@@H]34)O[C@H]2C)cc1O,,inactive
